A short description of experiment [1]: qHTS assay to identify small molecule antagonists of the thyroid receptor (TR) signaling pathway (AID 743065). Also: series mostly up to about 70 µM; nearly all actives have a fitted effect of over 55% in size. In outline:
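GH3.TRE-Luc rat pituitary cells carrying two TR response elements driving luciferase were plated for 4 h, given compound plus 1 nM T3 (final), and incubated 23.5 h at 37 C. ONE-Glo luminescence measured reporter inhibition; CellTiter-Fluor fluorescence tracked cytotoxicity.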

Experiment [2] has as its system thyroid hormone receptor (rat, GH3 cells). In words: qHTS assay to identify small molecule agonists of the thyroid receptor (TR) signaling pathway (AID 743066; calls by dose curve).
A short description of experiment [3]: qHTS assay to identify small molecule antagonists of the estrogen receptor alpha (ER-alpha) signaling pathway - cell viability counter screen (AID 743074; calls by dose curve; also: nearly all actives have a fitted effect of over 45% in size).
A short description of experiment [4]: qHTS assay to identify small molecule antagonists of the estrogen receptor alpha (ER-alpha) signaling pathway using the BG1 cell line - cell viability counter screen (AID 743081).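 Also: compound given together with 17beta-estradiol as the ER stimulus; series mostly up to about 70 µM; nearly all actives have a fitted effect of over 45% in size.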
The target in a further experiment is Aromatase (Homo sapiens) (UniProt P11511). Kind of experiment: qHTS assay to identify aromatase inhibitors (AID 743083). Also: nearly all actives have a fitted effect of over 55% in size. Also: potency is read from the fitted curve at half-maximal effect. As to activity, negative = inhibition: series mostly up to about 70 µM.
Experiment [5] is described as follows: qHTS assay to identify aromatase inhibitors - cell viability counter screen (AID 743084).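 Also: cells stimulated with testosterone during compound exposure; nearly all actives have a fitted effect of over 55% in size.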
The target of experiment [6] is Aryl hydrocarbon receptor (Homo sapiens) (UniProt P35869). Kind of experiment: qHTS assay to identify small molecule that activate the aryl hydrocarbon receptor (AhR) signaling pathway (AID 743085).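 Also: HG2L7.5c1 human HepG2 liver cells with stably integrated DRE-driven firefly reporter; series mostly up to about 70 µM; nearly all actives have a fitted effect of over 15% in size.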 In outline: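 Reporter assay in engineered HepG2 line HG2L7.5c1, whose plasmid carries twenty dioxin responsive elements upstream of firefly luciferase. Treatment lasted 24 h at 37C; ONE-Glo luminescence gauged induction.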

Experiment [7] can be described thus: qHTS assay to identify small molecule that activate the aryl hydrocarbon receptor (AhR) signaling pathway - cell viability counter screen (AID 743086).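 Also: HepG2 liver cells carrying the AhR DRE luciferase reporter; series mostly up to about 70 µM; nearly all actives have a fitted effect of over 45% in size.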 Summed up:
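HepG2-AhR-luc (HG2L7.5c1) cells, 4000/well, were preincubated 5 h at 37C, exposed to compound in qHTS format for 24 hr at 37C, then given CellTiter-Fluor for 30 min; viability was read as fluorescence in the reporter wells.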

A short description of experiment [8]: qHTS assay for small molecule agonists of the antioxidant response element (ARE) signaling pathway - cell viability counter screen (AID 743203; calls by dose curve; also: nearly all actives have a fitted effect of over 55% in size). In outline: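 Seeded at 2,000 cells/well, ARE-bla HepG2 cells were incubated 5 hrs before compound addition. After 16 hrs of treatment at 37C with 5% CO2, CellTiter-Glo reagent was added and luminescence read 30 min later.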

Experiment [9] in a line: qHTS assay for small molecule activators of the heat shock response signaling pathway - cell viability counter screen (AID 743209). Also: nearly all actives have a fitted effect of over 50% in size. In outline: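 First, HSE-bla HeLa cells were seeded at 1500 cells/well and kept overnight at 37 C. Next, compounds were pinned in and incubated 5 h. After the FRET substrate step, CellTiter-Glo was added and luminescence read 30 min later.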

Experiment [10] has as its target Peroxisome proliferator-activated receptor gamma (Homo sapiens) (UniProt P37231). In words: qHTS assay to identify small molecule agonists of the peroxisome proliferator-activated receptor gamma (PPARg) signaling pathway (AID 743094; active = well fitted activation curve with a large enough effect in the signal ratio in the repeat runs, not every such curve was filed as active; the % refers to the signal ratio). Summed up: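 Quantitative HTS agonist mode: stable HEK293H line with UAS-beta-lactamase reporter under PPARg control, 17 h compound exposure at 37C, fluorescence after 1 h FRET substrate loading at room temperature.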

For experiment [11] the target is unchanged. In words: qHTS assay to identify small molecule antagonists of the peroxisome proliferator-activated receptor gamma (PPARg) signaling pathway (AID 743191; calls by dose curve; also: series mostly up to about 63 µM; nearly all actives have a fitted effect of over 30% in size). Summed up: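 GeneBLAzer PPARg UAS-bla HEK293H cells carrying a UAS-driven beta-lactamase reporter were plated at 3000 cells/well, preincubated 5 h at 37C, then given compound for 17 h at 37C; LiveBLAzer B/G FRET substrate was read after 1 h at room temperature.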

Experiment [12] in a line: qHTS assay for small molecule activators of the heat shock response signaling pathway (AID 743210; active = well fitted activation curve with a large enough effect in the signal ratio in the repeat runs, with a control signal flat, not every such curve was filed as active; the % refers to the signal ratio; also: series mostly up to about 63 µM). Summed up: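 HSE-bla HeLa cells (beta-lactamase reporter under heat shock response elements) were exposed to compounds for 5 h at 37 C, then loaded with LiveBLAzer B/G FRET substrate for 2.5 h at room temperature before fluorescence reading.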
Experiment [13] is described as follows: qHTS assay to identify small molecule antagonists of the peroxisome proliferator-activated receptor gamma (PPARg) signaling pathway - cell viability counter screen (AID 743194). Also: nearly all actives have a fitted effect of over 55% in size. Summed up:
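PPARg-UAS-bla HEK293H cells were plated, rested 5 h at 37 C, then treated with compounds plus rosiglitazone (50 nM final) for 17 h at 37 C; viability was then read by CellTiter-Glo luminescence after 30 min at room temperature.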

A short description of experiment [14]: qHTS assay for small molecule agonists of the antioxidant response element (ARE) signaling pathway (AID 743202; active = well fitted activation curve with a large enough effect in the signal ratio in the repeat runs, not every such curve was filed as active; the % refers to the signal ratio). In outline: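 Read-out: LiveBLAzer B/G FRET substrate fluorescence after 2 h at room temperature, following 16 h compound treatment at 37 C of HepG2 cells carrying an ARE-driven beta-lactamase reporter.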
In experiment [15] the target is Estrogen receptor (Homo sapiens) (UniProt P03372). In words: qHTS assay to identify small molecule agonists of the estrogen receptor alpha (ER-alpha) signaling pathway (AID 743075; calls by dose curve).
Experiment [16] in a line: qHTS assay to identify small molecule antagonists of the estrogen receptor alpha (ER-alpha) signaling pathway using the BG1 cell line (AID 743080; calls by dose curve;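 also: BG1 cells stimulated with 17beta-estradiol alongside compound; series mostly up to about 70 µM; nearly all actives have a fitted effect of over 25% in size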). In outline: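 BG1Luc4E2, endogenous ER-alpha, 4xERE-luc; 5 d charcoal-stripped FBS, phenol red free; 24 h plating; cpd + 17beta-estradiol 21.5 h, 37 C/5% CO2; CellTiter-Fluor viability 30 min, then ONE-Glo luciferase 30 min RT.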

The target of experiment [17] is Estrogen receptor (Homo sapiens) (UniProt P03372). In words: qHTS assay to identify small molecule antagonists of the estrogen receptor alpha (ER-alpha) signaling pathway (AID 743069; active = well fitted curve in the direction sought with a large enough effect in the signal ratio in the repeat runs, not every such curve was filed as active; the % refers to the signal ratio). In outline:
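HEK293 cells stably carrying an ER-alpha-UAS-bla beta-lactamase reporter were pre-cultured overnight in 2% charcoal-stripped FBS medium. Test compounds in DMSO were added together with 17beta-estradiol for 18 hr at 37C. Read-out was fluorescence after 2 hr with LiveBLAzer B/G FRET substrate at room temperature.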

The target is the same in experiment [18]. In words: qHTS assay to identify small molecule agonists of the estrogen receptor alpha (ER-alpha) signaling pathway using the BG1 cell line (AID 743079). Also: nearly all actives have a fitted effect of over 20% in size.

Results filed as inconclusive are left out. Unmarked numbers belong to inactive results. The source made the active and inactive calls. Unless noted, calls follow the shape of the dose curve; as a rule, active = well fitted curve in the direction sought with a large enough effect in the repeat runs; inconclusive = weak or mixed curves; inactive = no such curve, though single readings can be large; an effect the other way counts as inactive or inconclusive.
% is scaled to controls: 0 for no effect and ±100 for the full control effect.

Sequence of Aromatase (Homo sapiens) (P11511 whole entry, looked up): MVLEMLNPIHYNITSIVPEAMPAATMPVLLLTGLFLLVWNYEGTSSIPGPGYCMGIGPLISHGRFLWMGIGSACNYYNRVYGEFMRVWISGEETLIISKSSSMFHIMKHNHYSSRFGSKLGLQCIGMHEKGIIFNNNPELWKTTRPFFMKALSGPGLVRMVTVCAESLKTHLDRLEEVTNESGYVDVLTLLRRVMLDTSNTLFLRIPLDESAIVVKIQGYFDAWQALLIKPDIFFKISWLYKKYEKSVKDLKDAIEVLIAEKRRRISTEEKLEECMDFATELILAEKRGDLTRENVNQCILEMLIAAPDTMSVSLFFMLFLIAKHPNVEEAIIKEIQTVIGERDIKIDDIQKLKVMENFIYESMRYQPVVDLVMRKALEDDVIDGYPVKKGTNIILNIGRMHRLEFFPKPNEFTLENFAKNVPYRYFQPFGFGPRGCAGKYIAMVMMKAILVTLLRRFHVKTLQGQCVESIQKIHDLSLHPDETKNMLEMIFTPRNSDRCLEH
Sequence of Peroxisome proliferator-activated receptor gamma (Homo sapiens) (P37231 whole entry, looked up): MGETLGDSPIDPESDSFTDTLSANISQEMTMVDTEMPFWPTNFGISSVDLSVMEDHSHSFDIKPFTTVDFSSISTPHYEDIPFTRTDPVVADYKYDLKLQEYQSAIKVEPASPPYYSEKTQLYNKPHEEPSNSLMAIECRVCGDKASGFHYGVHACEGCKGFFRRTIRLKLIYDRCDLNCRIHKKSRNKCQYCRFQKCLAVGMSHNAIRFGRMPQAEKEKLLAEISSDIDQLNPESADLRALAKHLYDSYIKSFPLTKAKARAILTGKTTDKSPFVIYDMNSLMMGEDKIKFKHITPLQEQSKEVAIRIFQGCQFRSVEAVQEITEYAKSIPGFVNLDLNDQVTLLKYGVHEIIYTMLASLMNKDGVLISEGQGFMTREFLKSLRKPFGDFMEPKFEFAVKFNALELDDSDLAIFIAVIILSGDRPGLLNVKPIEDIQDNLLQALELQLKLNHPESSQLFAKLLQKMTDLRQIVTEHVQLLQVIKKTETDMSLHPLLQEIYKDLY
Sequence of Estrogen receptor (Homo sapiens) (P03372 whole entry, looked up): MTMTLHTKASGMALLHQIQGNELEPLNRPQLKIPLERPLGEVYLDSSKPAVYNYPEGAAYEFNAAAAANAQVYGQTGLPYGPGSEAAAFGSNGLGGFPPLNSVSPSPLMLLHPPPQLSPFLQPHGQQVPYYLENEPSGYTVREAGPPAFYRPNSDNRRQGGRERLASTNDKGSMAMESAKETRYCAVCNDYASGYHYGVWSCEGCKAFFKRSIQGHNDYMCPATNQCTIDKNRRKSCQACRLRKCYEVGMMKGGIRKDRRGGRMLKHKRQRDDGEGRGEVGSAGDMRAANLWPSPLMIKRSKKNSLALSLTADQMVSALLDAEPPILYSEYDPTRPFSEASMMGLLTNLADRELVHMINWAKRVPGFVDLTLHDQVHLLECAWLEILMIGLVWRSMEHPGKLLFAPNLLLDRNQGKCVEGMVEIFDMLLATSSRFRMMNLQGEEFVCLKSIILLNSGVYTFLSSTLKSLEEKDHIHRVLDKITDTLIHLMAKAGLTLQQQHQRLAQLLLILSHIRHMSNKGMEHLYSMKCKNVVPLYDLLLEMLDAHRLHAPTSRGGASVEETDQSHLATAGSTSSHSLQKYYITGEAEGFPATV
Sequence of Aryl hydrocarbon receptor (Homo sapiens) (P35869 whole entry, looked up): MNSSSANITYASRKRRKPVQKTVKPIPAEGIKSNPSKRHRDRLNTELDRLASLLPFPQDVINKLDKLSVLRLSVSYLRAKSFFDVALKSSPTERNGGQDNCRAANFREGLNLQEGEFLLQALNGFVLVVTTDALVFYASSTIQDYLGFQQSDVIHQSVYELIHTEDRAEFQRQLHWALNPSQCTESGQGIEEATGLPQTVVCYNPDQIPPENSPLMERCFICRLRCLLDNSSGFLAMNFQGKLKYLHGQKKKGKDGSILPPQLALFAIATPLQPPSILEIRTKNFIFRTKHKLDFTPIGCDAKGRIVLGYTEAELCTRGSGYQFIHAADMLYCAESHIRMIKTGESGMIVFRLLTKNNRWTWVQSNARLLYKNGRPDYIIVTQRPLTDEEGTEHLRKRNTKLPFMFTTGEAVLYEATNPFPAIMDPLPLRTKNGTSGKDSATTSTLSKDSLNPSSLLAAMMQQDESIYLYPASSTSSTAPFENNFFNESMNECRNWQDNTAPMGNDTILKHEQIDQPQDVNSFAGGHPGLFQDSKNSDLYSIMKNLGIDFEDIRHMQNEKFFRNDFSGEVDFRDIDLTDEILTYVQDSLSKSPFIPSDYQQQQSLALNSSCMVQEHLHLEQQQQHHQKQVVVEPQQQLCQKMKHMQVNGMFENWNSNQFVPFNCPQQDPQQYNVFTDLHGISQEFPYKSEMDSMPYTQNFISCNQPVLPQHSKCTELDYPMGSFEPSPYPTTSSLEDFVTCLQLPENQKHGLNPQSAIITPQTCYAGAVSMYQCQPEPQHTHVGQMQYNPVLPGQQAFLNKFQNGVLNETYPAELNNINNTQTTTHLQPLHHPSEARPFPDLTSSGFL

Take `CC(C)CNCC(C)C`: the Potency result (in experiment [1]; in experiment [4]; with Aromatase (Homo sapiens); in experiment [5]; in experiment [6]; in experiment [7]) was “inactive” throughout. Besides, the Potency entry in experiment [8] is “inactive”. For the same compound, the call in experiment [2], in experiment [3] and in experiment [9] was inactive.
`Nc1ccccc1S(=O)(=O)O`: the Potency result (in experiment [1]; in experiment [4]; in the experiment with Aromatase (Homo sapiens); in experiment [5]; in [6]; in experiment [7]) was “inactive” throughout. Moreover, the Potency entry in experiment [11] and in experiment [8] was “inactive” throughout. The outcome in experiment [2], in [3], in [10], in experiment [9] and in experiment [12] was inactive.
Take `CC(C)NCCCC1(C(N)=O)c2ccccc2-c2ccccc21`: the Potency result in experiment [11], in experiment [14] and in experiment [8] was “inactive” in each case. Also, the outcome in experiment [13], in experiment [9] and in experiment [12] was inactive.
`CC[N+](C)(C)c1cccc(O)c1`: the outcome in experiment [3], in experiment [10], in experiment [9] and in [12] was inactive. In addition, the Potency result (in experiment [4]; in the experiment with Aromatase (Homo sapiens); in [5]; in experiment [6]; in experiment [7]; in [11]) was “inactive” in each case. Moreover, the Potency result in experiment [14] and in experiment [8] was “inactive” throughout.
For `O=C1CC2CC1C1CCCC21` (centres undefined), the Potency result (in [1]; in experiment [15]; in [4]; in the experiment with Aromatase (Homo sapiens); in experiment [5]; in experiment [6]) was “inactive” throughout. Also, the Potency result in experiment [7], in experiment [11] and in experiment [8] was “inactive” each time. Moreover, the compound was classed as inactive in experiment [2], in experiment [3], in experiment [16], in [10], in experiment [9] and in [12].
`N[C@@H](C(=O)N[C@@H]1C(=O)N2C(C(=O)O)=C(Cl)CS[C@H]12)c1ccccc1`: the outcome in experiment [2], in experiment [17], in [3], in experiment [16] and in experiment [10] was inactive. Further, the Potency result (in [15]; in experiment [18]; in experiment [4]; in the experiment with Aromatase (Homo sapiens); in experiment [5]; in [7]) was “inactive” each time. For the same compound, in experiment [11], the ratio activity, negative = inhibition was 6.67% [at 13.2 µM]. Also, the activation is -0.175% [at 8.36 µM] in [14] and -0.803% [at 13.2 µM] in experiment [12]. In [8], the viability change, negative = cytotoxic was 3.71% [at 8.36 µM]. For the same compound, in [9], the activity change, negative = cytotoxicity is -29.5% [at 13.2 µM].
Turning to `O=C1NC(=O)[C@@]2(CCOc3ccc(F)cc32)N1`, the call in experiment [17], in [3], in [16], in experiment [13] and in experiment [9] was inactive. Moreover, the Potency result (in [15]; in [18]; in experiment [4]; in the experiment with Aromatase (Homo sapiens); in [5]; in [6]) was “inactive” in each case. The Potency result in experiment [7], in experiment [14] and in experiment [8] was “inactive” each time.
On to `COc1nc(N)nc2c1ncn2[C@@H]1O[C@H](CO)[C@@H](O)[C@@H]1O`, for which the outcome in experiment [2], in experiment [3], in experiment [13], in experiment [9] and in [12] was inactive. Further, the Potency result (in [4]; with Aromatase (Homo sapiens); in experiment [5]; in experiment [7]; in [14]; in [8]) was “inactive” throughout.
Regarding `CCN(CC)CCOCCOC(=O)C1(c2ccccc2)CCCC1`, the Potency entry (in experiment [15]; in experiment [18]; in experiment [4]; in the experiment with Aromatase (Homo sapiens); in experiment [6]; in [14]) was “inactive” throughout. Besides, the Potency result in experiment [8] is “inactive”. Besides, the outcome in experiment [13], in [9] and in [12] was inactive.
Take `Cc1cccc(C)c1NC(=O)C(C)N` (centres undefined): the compound was called inactive in experiment [17], in [3], in experiment [16], in [9] and in experiment [12]. Besides, the Potency entry (in experiment [15]; in experiment [18]; in experiment [4]; with Aromatase (Homo sapiens); in experiment [5]; in [7]) was “inactive” in each case. Also, in experiment [8], the Potency entry is “inactive”.
Regarding `NS(=O)(=O)c1cc(C(=O)NN2C[C@H]3[C@H]4CCC(C4)[C@H]3C2)ccc1Cl`, the Potency result in [14] and in experiment [8] was “inactive” each time. For the same compound, the call in [9] and in experiment [12] was inactive.
`CCn1nc(C(=O)O)c(=O)c2cc3c(cc21)OCO3`: the compound was classed as inactive in experiment [17], in experiment [3], in experiment [16], in experiment [10], in experiment [13] and in experiment [9]. Moreover, the compound was classed as inactive in experiment [12]. In addition, the Potency entry (in [15]; in experiment [18]; in [4]; in the experiment with Aromatase (Homo sapiens); in experiment [5]; in experiment [6]) was “inactive” in each case. The Potency result in experiment [7], in [11] and in experiment [8] was “inactive” each time.
Consider `C[C@H](NC(CCc1ccccc1)C(=O)O)C(=O)N1CCC[C@H]1C(=O)O` (some centres undefined), for which the Potency result (in experiment [1]; in [15]; in [18]; in experiment [4]; in the experiment with Aromatase (Homo sapiens); in experiment [5]) was “inactive” throughout. Besides, the Potency result in experiment [6], in [7], in [11] and in [8] was “inactive” each time. The compound was classed as inactive in experiment [2], in [17], in experiment [16], in [9] and in [12].
With `Cc1sccc1Br`, the Potency result in experiment [11], in experiment [14] and in experiment [8] was “inactive” throughout. The result in experiment [13], in experiment [9] and in [12] was inactive.
In the case of `C=COCC1CCC(CO)CC1` (centres undefined), the Potency entry (in [1]; in experiment [15]; in experiment [18]; in experiment [4]; in the experiment with Aromatase (Homo sapiens); in [5]) was “inactive” in each case. Further, the Potency result in experiment [6], in [7], in experiment [11], in experiment [14] and in [8] was “inactive” throughout. The result in experiment [2], in experiment [16], in [10], in experiment [13], in experiment [9] and in experiment [12] was inactive.
Regarding `Cc1cnc(NS(=O)(=O)c2ccc(N)cc2)nc1`, the Potency result in experiment [14] and in experiment [8] was “inactive” in each case. For the same compound, the call in [9] and in experiment [12] was inactive.
Turning to `CN1N=C(C(N)=O)CCC1=O`, the Potency entry in experiment [11], in [14] and in experiment [8] was “inactive” in each case. For the same compound, the outcome in [13], in experiment [9] and in [12] was inactive.
For `CC(NC(CCc1ccccc1)C(=O)O)C(=O)N1C(=O)N(C)CC1C(=O)O` (centres undefined), the Potency entry in experiment [11], in experiment [14] and in experiment [8] was “inactive” throughout. Besides, the result in experiment [13], in experiment [9] and in experiment [12] was inactive.
Take `CC/C=C\CC/C=C/CO`: the Potency result (in experiment [1]; in experiment [4]; with Aromatase (Homo sapiens); in experiment [5]; in experiment [6]; in experiment [7]) was “inactive” in each case. Besides, the Potency result in experiment [8] is “inactive”. Further, the result in [2], in [3], in [10], in experiment [13] and in experiment [9] was inactive.
Regarding `CCN(Cc1ccncc1)C(=O)C(CO)c1ccccc1` (centres undefined), the outcome in experiment [2], in experiment [3] and in [9] was inactive. Also, the Potency entry in experiment [4], in experiment [5], in experiment [6], in experiment [7] and in experiment [8] was “inactive” throughout. The Potency in the experiment with Aromatase (Homo sapiens) is 29.8 µM (active).

These data come from PubChem BioAssay (Tox21).
